# From PubChem
# Mito fusion act = blocks mitochondrial division or promotes mitochondrial fusion; S. cerevisiae fusion-defective mutant growth rescue, CellTiterGlo 48 h; Potency, µM (highest dose often 46.1 µM), actives largely listed as activators; hit rate 0.23% among 320,000; further: nearly all actives have a fitted effect of over 45% in size
#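 Temperature-sensitive fusion-defective S. cerevisiae (e.g. fzo1-1, mgm1-5) were grown with compound in YPEG medium (3% ethanol, 3% glycerol) for 48 hours at 37C. Growth rescue was measured as viability by CellTiterGlo luminescence after 10 minutes at ambient.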
# aSyn yeast inh = inhibitors of alpha-synuclein toxicity in yeast. Yeast expressing alpha-synuclein, growth rescue, BacTiter-Glo, 24 h. Potency, µM (series often up to 46.1 µM), actives largely listed as activators. hit rate 0.14% among 370,000; further: nearly all actives have a fitted effect of over 65% in size
#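 Readout is rescue of growth in alpha-synuclein-expressing yeast, so inhibitors of toxicity appear as activators. Growth after 24 hr at 30 deg C in galactose medium is quantified by luminescence.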
# Abeta yeast res = A-beta toxicity reversal in yeast; yeast expressing A-beta42, growth rescue, OD600, 48 h; response scale: 0% DMSO, 100% iron-clioquinol control; Potency, µM (series often up to 46.1 µM), hits mostly activators; hit rate 0.063% among 410,000; further: nearly all actives have a fitted effect of over 55% in size
#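 Yeast A-beta toxicity model in growth medium with pinned compounds, 48 h at 30 C; growth read as absorbance at 600 nm. Normalized to FeCl3/clioquinol equimolar mix (positive) and DMSO (negative).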
# FUS yeast rescue = FUS proteinopathy suppression in yeast; S. cerevisiae FUS-expressing, growth rescue, OD600, 24 h; Potency, µM (series often up to 76.6 µM), hits mostly activators; hit rate 0.24% among 390,000; further: nearly all actives have a fitted effect of over 55% in size
#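 Yeast FUS proteinopathy model; galactose-induced FUS (2%), starting OD 0.005. Cpds in dilution series, 24hr, 30C, 99% humidity. Abs 600 nm growth. Pos ctrl CP55940 (top 92uM final); neg ctrl DMSO.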
# TDP43 rescue = TDP-43 toxicity inhibition in yeast; TDP-43 expressing yeast growth rescue, BacTiter-Glo, 24 h; Potency, µM (highest dose often 46.1 µM), actives largely listed as activators; AID 652104; hit rate 1.8% among 410,000; further: nearly all actives have a fitted effect of over 50% in size
#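 Growth rescue of TDP-43-toxic yeast measured as ATP luminescence (BacTiter-Glo). Cells grown to mid-log in raffinose, induced in galactose at OD600=0.02, exposed to compound 24 hr at 30 deg C.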
# Hits are given with their value; i = inactive; ? = inconclusive; nt = no result given; ! = repeats disagree; [ ] = remark or other dose. A selection: hits, their analogues and other compounds. The true share with any hit is near 2.2%. The call rests on the fitted dose curve; in most records, active means well fitted curve in the direction sought with a large enough effect; inconclusive means small, poorly fitted or top-dose-only effect, or another doubt; inactive means no such curve, though single readings can be large; an effect the other way counts as inactive or inconclusive.
SMILES,Mito fusion act,aSyn yeast inh,Abeta yeast res,FUS yeast rescue,TDP43 rescue
Fc1ccc2[nH]c3c(c2c1)CN(C(=S)NCc1ccccc1)CC3,?,i,?,i,15.8µM
Cc1cc(C)nc(N(C#N)Cc2ccc(Cl)cc2)n1,i,i,i,i,i[9.22 µM]
CCCNC(=O)C1(C)CCN(C(=O)COCc2ccccc2)C1 (configuration not stated),nt,i,i,i,i
Nc1ccc2oc(=O)c3ccccc3c2c1,i,i,i,nt,13µM
O=C(COC(=O)c1nc(Cl)ccc1Cl)Nc1ccc(Cl)cc1,i,i,i,i,16µM
COc1ccc(CNC(=O)c2cc3sccc3n2C)cc1,nt,nt,i,i,35µM
c1cncc(-c2nnc(-c3cccs3)o2)c1,i,i,i,i,i
CCOC(=O)c1nnn(-c2nonc2N)c1CSc1ccc(C)cc1,?,i,i,i,22µM
CN(C)C1=NC[C@H](Cc2ccccc2)N1CC1CCC(C(C)(C)C)CC1 (some centres not stated),i,i,i,i,i
CCOc1ccccc1COC(=O)c1cccc(-n2cnnn2)c1,i,i,i,i,18µM
O=C(c1cc(S(=O)(=O)N2CCN(c3ccccc3)CC2)ccc1Cl)N1CCCCCCC1,14µM,i,i,i,i
CCCCN(C)C(=O)CNc1nnnn1-c1ccccc1,nt,nt,nt,i,nt
C=C1C(=O)[C@]23C[C@H]1CC[C@H]2[C@]1(C)CCC[C@@](C)(C(=O)OC)[C@H]1C[C@@H]3O,nt,nt,nt,i,nt
CCOC(=O)c1cc(S(=O)(=O)NCc2ccccc2)[nH]n1,nt,nt,i,i,i
C=C(C)c1cccc(C(C)(C)NC(=O)Nc2ccc(C)cn2)c1,?,i,i,nt,13µM
Cc1cc(C)nc(NC(=O)Cc2ccc(Cl)cc2)c1,i,i,i,i,18µM
Cc1ccc2nc(-c3ccccc3Cl)cc(C(=O)Nc3cc(C)on3)c2c1,i,i,i,i,18µM
COc1ccc(CN2CCC(n3nccc3NC(=O)C3CC3)CC2)cc1O,i,i,i,nt,i
Cc1ccc(C(=O)/C=C/c2ccc(-c3ccc(C)cc3)o2)cc1,i,i,i,14.1µM,i
Cc1ccccc1-c1cc2nc(NCc3cccnc3)n(C)c(=O)c2s1,nt,i,i,i,i
COCCN1C(=O)c2[nH]nc(-c3ccccc3O)c2C1c1ccc(OCc2ccccc2)c(OC)c1 (configuration not stated),nt,i,i,?,i
Oc1ccc(NCc2ccc(OCc3ccccc3)cc2)cc1,i,i,i,?,15.8µM
COc1ccc([C@H]2CC(=O)C=C(c3cccc(Cl)c3)C2)cc1,?,i,i,i,17.8µM
COc1ccccc1N1CCN(C(=O)c2cccc(Oc3ccccc3)c2)CC1,i,i,i,i,35µM
CC(C)(C)OC(=O)N1CCC(c2c(C(=O)N3CCCCC3)cnn2-c2ccccc2Cl)CC1,nt,nt,i,i,i
SMILES,Mito fusion act,aSyn yeast inh,Abeta yeast res,FUS yeast rescue,TDP43 rescue
CCN(CC)c1ccc(-c2nn3c(-c4ccccc4Cl)nnc3s2)cc1,nt,nt,nt,31.6µM,nt
CC(=O)Nc1nc(-c2ccc(Cl)cc2)nc(C)c1C(C)=O,i,i,i,i,35.5µM
CC(C)OC(=O)N(C)C[C@@H]1OCc2cnnn2CCCC(=O)N([C@H](C)CO)C[C@H]1C,nt,i,i,i,i
CN(/N=C/c1ccccc1Cl)c1ncc(Cl)cc1C(F)(F)F,i,i,i,i,i
S=C(NCCc1ccccc1)NCc1cccc(Cl)c1,i,i,16µM,i,i
COc1ccc2cc(C3=CC(=O)CCC3)ccc2c1,nt,i,i,i,?
Cc1ccc(-c2nnc(NC(=O)c3ccco3)s2)cc1,i,i,i,i,i
O=C(CSc1cccc[n+]1[O-])c1cc(Cl)ccc1Cl,i,i,?,i,11µM
COc1cc(C(CC(=O)Nc2ccc(C)cn2)N2Cc3ccccc3C2=O)cc(OC)c1OC (configuration not stated),i,i,i,i,i
CCOC(=O)CS(=O)(=O)c1nc(-c2ccc(F)cc2)cc(C(F)(F)F)n1,i,i,i,i,22µM
Cc1ccc(OCC(=O)N(Cc2ccco2)c2ccccn2)cc1,nt,nt,i,i,i
CC(C)c1cc(-c2cc(C(=O)NCc3ccccc3)on2)nc(NCC2CC2)n1,i,?,i,i,16µM
O=[N+]([O-])c1nn(-c2ccc(Cl)cc2)n(O)c1=NCc1ccncc1,i,i,i,i,11µM
CCOC(=O)C1CCN(C(=O)c2cc3cc(Cl)ccc3[nH]2)CC1,i,i,i,i,16µM
COc1ccc(OC)c(CNC(=O)CSc2c3c(nc4cc(Cl)ccc24)CCCC3)c1,nt,nt,i,i,i
O=C(CSc1ccc(-c2ccco2)nn1)Nc1ccccc1F,i,i,i,i,28.2µM
CC1=C(C(=O)OCc2ccccc2)C(/C=C/c2ccccc2)NC(=S)N1 (configuration not stated),16µM,i,i,?,?
CCCNc1nc(Nc2ccc([N+](=O)[O-])cc2)nc(N2CCOCC2)n1,nt,i,nt,nt,nt
CC(=O)N1CCOc2ccc(S(=O)(=O)Nc3ccc(C)cn3)cc21,i,i,i,i,i
Cc1ccc(NC(=O)c2nnn(CC(=O)Nc3ccc4c(c3)OCO4)c2N)cc1C,i,i,i,i,i
CCc1c(C2(O)CCCCC2)[nH]c2cnccc12,i,i,i,i,i
COc1ccc(COC(=O)C2=C(C)NC(=O)NC2c2ccccc2)cc1 (configuration not stated),i,i,i,i,?
Cc1ccc(C)c(OCCC(=O)OCC(=O)NNC(=O)c2ccccc2)c1,i,i,i,i,i
Cc1cccc(Nc2nc(NCc3ccco3)nc(N)c2[N+](=O)[O-])c1,i,i,i,i,i
N#Cc1nc(-c2ccc(COc3ccc(Cl)cc3)o2)oc1N1CCCCC1,nt,nt,i,i,i
SMILES,Mito fusion act,aSyn yeast inh,Abeta yeast res,FUS yeast rescue,TDP43 rescue
N#CC(C#N)=C1SC(=Nc2ccccc2)C(=Nc2ccccc2)N1c1ccccc1,nt,i,i,nt,i
CCOC(=O)N1CCN(C(=O)C[C@@H]2C(=O)N(Cc3ccc(OC)cc3)/C3=C/CCCCC[C@@]32C(=O)OCC)CC1,nt,nt,nt,i,nt
COc1cccc(C(O)c2ncc(-c3ccc(Cl)cc3)[nH]2)c1 (configuration not stated),nt,i,i,i,i
CCCN1Cc2cccc(C(=O)Nc3ccc(C)cc3)c2C1=O,i,i,i,i,i
CC1(C)OC(=O)C2=C(C[C@@H](C3CCCCC3)O[C@@H]2c2ccc(F)cc2)O1,nt,i,i,i,i
COc1ccccc1N1CCN(C(=O)c2cc3c(=O)n4ccccc4nc3s2)CC1,i,i,i,i,20µM
